From the supplement of paper PMC10849652
Of roughly 8,800 targets only a part is listed; those with a hit were picked by preference. About 0.5% of all pairs of compound and target were hits. Values without a mark were called inactive.

Legend:
Assay in all cases: log2 fold change, soluble protein after heating vs DMSO (PISA); higher = thermal stabilisation; K562 lysate, 10 uM; active = over 0.2 and 3.5 SD of the protein, either way, in both replicates (recomputed)
[1] = compound: NCC(=O)Nc1ccc(-n2nc(C(F)(F)F)cc2-c2ccc3c(ccc4ccccc43)c2)cc1
In short: (§1)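 Log-two fold change in thermal stability relative to solvent controls is reported from duplicates. For each sample, crude K562 extract from dounce-homogenised pellets in PBS pH 7.4 with 1 mM MgCl2, at 1 mg/mL protein, was treated with 10 μM compound for 30 min. Aliquots heated for 3 min across 48°C-58°C were pooled, brought to 0.5% NP-40 at 4°C and cleared at 21,000xg for 90 min. The supernatant was quantified by TMTpro 16plex LC-MS/MS with channel sums equalised.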

vorinostat = compound: O=C(CCCCCCC(=O)Nc1ccccc1)NO [vorinostat]
In short: as §1

silmitasertib = compound: O=C(O)c1ccc2c(c1)nc(Nc1cccc(Cl)c1)c1ccncc12 [silmitasertib]
In short: as §1

[2] = compound: O=C1NC(=O)C(c2cnc3ccccn23)=C1c1cn2c3c(cc(F)cc13)CN(C(=O)N1CCCCC1)CC2
In short: as §1

entospletinib = compound: c1cn2cc(-c3ccc4cn[nH]c4c3)nc(Nc3ccc(N4CCOCC4)cc3)c2n1 [entospletinib]
In short: as §1

UniProt P41219, sequence (P41219 whole entry, looked up): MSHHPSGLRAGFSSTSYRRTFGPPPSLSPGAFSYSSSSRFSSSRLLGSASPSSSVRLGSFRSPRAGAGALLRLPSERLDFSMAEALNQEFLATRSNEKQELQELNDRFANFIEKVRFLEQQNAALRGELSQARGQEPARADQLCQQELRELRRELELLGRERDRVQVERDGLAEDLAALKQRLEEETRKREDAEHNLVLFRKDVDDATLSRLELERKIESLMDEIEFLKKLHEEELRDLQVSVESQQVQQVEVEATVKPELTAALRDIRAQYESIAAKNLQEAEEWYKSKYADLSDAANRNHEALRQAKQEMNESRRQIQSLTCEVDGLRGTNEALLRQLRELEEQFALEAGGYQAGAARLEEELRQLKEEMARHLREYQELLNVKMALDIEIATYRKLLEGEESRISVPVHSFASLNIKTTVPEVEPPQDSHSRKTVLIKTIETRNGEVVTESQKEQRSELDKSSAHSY
UniProt O15031, sequence (O15031 whole entry, looked up): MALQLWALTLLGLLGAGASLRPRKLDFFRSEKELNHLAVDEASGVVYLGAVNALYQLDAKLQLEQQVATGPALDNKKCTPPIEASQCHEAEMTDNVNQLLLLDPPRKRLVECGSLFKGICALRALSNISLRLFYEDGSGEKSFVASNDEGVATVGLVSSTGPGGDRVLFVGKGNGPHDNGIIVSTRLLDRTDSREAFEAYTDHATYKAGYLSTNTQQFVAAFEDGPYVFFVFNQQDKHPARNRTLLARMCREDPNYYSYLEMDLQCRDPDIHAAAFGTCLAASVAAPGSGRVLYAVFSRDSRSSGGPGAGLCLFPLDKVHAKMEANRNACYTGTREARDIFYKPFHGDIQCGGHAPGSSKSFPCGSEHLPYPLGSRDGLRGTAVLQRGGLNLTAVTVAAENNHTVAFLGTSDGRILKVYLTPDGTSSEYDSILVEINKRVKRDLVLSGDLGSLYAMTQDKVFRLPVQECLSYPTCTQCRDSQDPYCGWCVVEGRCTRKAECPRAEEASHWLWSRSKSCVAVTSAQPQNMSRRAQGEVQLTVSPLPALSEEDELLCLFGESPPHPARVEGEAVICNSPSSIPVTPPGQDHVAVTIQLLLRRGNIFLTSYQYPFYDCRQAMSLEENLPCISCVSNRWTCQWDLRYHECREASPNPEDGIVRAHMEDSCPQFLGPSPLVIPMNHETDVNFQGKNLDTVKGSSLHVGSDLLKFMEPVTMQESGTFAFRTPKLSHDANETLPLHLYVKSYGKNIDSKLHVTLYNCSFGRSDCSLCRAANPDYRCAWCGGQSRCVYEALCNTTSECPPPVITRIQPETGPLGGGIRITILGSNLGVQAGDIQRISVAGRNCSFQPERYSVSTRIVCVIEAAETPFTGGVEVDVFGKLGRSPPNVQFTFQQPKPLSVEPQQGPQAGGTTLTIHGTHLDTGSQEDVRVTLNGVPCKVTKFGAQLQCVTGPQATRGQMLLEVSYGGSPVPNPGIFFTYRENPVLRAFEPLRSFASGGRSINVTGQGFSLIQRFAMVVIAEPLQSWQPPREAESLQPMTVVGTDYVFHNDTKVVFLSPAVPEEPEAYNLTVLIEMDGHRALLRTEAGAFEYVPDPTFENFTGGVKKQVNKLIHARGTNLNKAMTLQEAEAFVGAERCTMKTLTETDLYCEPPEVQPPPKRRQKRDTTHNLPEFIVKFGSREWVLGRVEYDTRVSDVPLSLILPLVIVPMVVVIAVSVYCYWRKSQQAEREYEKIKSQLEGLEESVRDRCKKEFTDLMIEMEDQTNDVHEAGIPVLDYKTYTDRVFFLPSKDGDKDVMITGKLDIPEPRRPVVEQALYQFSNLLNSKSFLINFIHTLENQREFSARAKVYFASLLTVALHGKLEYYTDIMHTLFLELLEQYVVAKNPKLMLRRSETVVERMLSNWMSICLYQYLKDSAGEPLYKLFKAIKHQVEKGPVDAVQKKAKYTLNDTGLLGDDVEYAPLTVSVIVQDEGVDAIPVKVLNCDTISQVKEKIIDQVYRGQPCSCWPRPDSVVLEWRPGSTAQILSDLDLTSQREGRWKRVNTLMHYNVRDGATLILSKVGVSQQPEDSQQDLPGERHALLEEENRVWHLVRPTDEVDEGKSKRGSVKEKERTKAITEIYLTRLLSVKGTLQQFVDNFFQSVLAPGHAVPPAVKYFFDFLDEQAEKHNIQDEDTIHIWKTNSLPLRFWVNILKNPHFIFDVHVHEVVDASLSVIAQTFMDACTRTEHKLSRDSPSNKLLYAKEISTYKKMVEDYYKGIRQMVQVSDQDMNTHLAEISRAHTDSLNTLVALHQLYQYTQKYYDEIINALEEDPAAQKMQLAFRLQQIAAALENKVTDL
UniProt P28340, sequence (P28340 whole entry, looked up): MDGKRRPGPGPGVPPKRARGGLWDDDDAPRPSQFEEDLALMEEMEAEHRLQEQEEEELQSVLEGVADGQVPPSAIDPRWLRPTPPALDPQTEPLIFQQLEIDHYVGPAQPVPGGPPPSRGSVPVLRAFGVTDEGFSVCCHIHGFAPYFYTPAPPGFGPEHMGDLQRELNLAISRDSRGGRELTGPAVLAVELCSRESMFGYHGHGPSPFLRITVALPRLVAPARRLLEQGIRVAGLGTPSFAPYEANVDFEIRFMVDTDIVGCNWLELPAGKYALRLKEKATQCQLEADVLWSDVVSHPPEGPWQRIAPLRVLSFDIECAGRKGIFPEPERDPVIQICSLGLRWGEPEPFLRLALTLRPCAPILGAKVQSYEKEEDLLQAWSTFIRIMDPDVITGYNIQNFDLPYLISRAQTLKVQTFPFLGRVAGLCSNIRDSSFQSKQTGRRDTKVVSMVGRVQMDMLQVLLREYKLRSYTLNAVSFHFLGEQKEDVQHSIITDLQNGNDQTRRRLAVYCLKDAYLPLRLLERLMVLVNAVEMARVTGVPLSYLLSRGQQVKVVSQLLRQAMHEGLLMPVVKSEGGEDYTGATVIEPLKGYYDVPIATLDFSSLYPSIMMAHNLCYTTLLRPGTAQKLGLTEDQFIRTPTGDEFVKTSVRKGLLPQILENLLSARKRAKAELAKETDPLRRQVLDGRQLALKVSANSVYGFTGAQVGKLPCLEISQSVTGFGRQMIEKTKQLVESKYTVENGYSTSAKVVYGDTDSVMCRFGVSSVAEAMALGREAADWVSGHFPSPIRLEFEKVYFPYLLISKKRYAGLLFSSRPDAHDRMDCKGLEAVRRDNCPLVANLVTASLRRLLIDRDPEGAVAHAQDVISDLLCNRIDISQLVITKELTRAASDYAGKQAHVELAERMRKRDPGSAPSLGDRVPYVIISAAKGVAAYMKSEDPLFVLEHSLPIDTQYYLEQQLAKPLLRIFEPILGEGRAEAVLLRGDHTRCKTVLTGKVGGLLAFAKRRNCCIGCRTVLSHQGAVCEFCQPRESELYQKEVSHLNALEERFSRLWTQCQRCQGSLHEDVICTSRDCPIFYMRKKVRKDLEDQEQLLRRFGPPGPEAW
UniProt Q9BRQ0, sequence (Q9BRQ0 whole entry, looked up): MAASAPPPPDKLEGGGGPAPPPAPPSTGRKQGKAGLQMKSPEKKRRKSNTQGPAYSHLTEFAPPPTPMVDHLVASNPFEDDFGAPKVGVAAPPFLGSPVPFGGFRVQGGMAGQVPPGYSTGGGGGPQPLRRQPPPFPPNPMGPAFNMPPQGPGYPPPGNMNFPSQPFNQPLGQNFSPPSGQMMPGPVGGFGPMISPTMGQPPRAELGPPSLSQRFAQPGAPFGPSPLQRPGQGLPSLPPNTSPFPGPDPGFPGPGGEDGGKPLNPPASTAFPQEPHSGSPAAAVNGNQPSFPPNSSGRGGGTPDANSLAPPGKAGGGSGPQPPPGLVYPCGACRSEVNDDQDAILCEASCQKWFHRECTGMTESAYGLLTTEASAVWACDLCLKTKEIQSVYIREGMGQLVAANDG
UniProt Q9P215, sequence (Q9P215 whole entry, looked up): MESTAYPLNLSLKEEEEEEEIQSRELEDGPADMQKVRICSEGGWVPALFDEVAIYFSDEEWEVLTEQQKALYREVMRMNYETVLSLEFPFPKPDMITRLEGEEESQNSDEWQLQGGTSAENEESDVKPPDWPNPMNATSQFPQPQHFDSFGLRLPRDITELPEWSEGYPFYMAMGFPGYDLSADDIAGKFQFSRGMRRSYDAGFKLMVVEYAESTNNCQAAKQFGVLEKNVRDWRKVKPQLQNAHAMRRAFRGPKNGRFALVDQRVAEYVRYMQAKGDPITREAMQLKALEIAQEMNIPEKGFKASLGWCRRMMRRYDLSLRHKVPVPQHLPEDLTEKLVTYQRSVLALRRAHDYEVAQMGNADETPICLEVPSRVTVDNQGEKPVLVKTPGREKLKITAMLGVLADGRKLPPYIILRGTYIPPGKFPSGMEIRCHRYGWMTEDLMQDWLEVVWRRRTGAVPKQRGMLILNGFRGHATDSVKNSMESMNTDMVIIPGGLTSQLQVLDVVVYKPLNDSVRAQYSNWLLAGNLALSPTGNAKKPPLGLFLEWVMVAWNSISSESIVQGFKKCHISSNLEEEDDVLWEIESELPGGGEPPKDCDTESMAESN
UniProt O00764, sequence (O00764 whole entry, looked up): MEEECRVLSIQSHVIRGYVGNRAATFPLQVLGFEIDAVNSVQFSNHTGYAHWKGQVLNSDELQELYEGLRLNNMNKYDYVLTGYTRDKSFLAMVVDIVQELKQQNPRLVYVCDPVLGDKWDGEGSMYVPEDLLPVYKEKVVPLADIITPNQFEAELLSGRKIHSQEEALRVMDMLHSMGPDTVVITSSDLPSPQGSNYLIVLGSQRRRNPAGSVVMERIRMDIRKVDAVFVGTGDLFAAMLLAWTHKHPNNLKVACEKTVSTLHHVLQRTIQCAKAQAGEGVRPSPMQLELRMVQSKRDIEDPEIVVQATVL
UniProt O60927, sequence (O60927 whole entry, looked up): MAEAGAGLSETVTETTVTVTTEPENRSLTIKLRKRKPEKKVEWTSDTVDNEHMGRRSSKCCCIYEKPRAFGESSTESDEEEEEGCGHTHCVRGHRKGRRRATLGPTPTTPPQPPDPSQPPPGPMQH
UniProt P60673, sequence (P60673 whole entry, looked up): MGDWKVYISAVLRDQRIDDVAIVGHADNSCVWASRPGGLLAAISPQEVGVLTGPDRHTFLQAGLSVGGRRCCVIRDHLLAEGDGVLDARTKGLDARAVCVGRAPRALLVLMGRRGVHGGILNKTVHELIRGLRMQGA

Target | log2 fold change [1] | log2 fold change (vorinostat) | log2 fold change (silmitasertib) | log2 fold change [2] | log2 fold change (entospletinib)
PTPN6 isoform 4 (UniProt P29350) | -0.001 | -0.039 | 0.078 | 0.006 | 0.107
PDXK (UniProt O00764) | -0.005 | 0.073 | -0.008 | 0.026 | -0.009
PDCD6IP isoform 2 (UniProt Q8WUM4) | -0.001 | -0.473 (active) | 0.019 | -0.006 | 0.018
POLD1 (UniProt P28340) | 0.016 | -0.245 (active) | 0.016 | 0.005 | -0.009
PFKFB4 (UniProt Q16877) | 0.007 | -0.369 (active) | 0 | -0.031 | 0.051
PLXNB2 (UniProt O15031) | 0.003 | 0.033 | 0.001 | 0.019 | -0.03
PLA2G4B isoform 6 (UniProt P0C869) | -0.008 | 0.002 | -0.017 | 0.264 | 0.06
PIK3C3 (UniProt Q8NEB9) | -0.04 | -0.066 | 0.037 | 0.019 | -0.014
PRIM1 (UniProt P49642) | -0.015 | -0.284 (active) | 0.049 | 0.024 | 0.035
PFN3 (UniProt P60673) | 0.158 |  |  | -0.142 | -0.134
POC5 (UniProt Q8NA72) | -0.128 | -0.36 (active) | -0.021 | 0.02 | -0.184
PHOSPHO2 (UniProt C9JD35) |  |  |  | 0.004 | 0.155
PNPLA4 (UniProt P41247) | -0.012 |  |  | -0.093 | -0.046
PRMT7 (UniProt Q9NVM4) | -0.017 | -0.174 | -0.011 | 0.04 | -0.018
PLXND1 (UniProt Q9Y4D7) |  | -0.132 | 0.174 | 0.018 | 
PRADC1 (UniProt Q9BSG0) |  | 0.07 | -0.041 | -0.012 | 
PSMB9 (UniProt P28065) | 0.07 | 0.057 | 0.008 | 0.081 | 0
PHF14 (UniProt O94880) | -0.062 |  |  |  | 0.039
PFN1 (UniProt I3L3D5) |  |  |  |  | -0.194
PECR (UniProt Q9BY49) |  |  |  |  | 0.115
PPP1R8 (UniProt Q12972) | 0.02 | 0.04 | -0.009 | -0.017 | 0.025
PLIN2 (UniProt Q99541) | 0.012 | 0.063 | -0.008 | 0.008 | -0.032
PRR4 (UniProt Q16378) | 0.009 | 0.229 | -0.176 |  | 0.302
PHACTR4 isoform 2 (UniProt Q8IZ21) | 0.025 | 0.014 | 0.01 | 0.009 | -0.024

Target | log2 fold change [1] | log2 fold change (vorinostat) | log2 fold change (silmitasertib) | log2 fold change [2] | log2 fold change (entospletinib)
PCBP2 (UniProt F8VRH0) |  | -0.982 (active) | -0.441 | 0.006 | 
PTS (UniProt Q03393) | 0.053 | 0.006 | 0.009 | -0.151 | 0.032
PHOSPHO2 (UniProt Q8TCD6) | -0.051 | 0.181 | -0.002 | 0.001 | -0.116
POLR2G (UniProt P62487) | 0.001 | 0.116 | -0.043 | -0.03 | 0.014
PICALM (UniProt H0YCY1) |  | 0.202 | -0.07 |  | 
PGLS (UniProt O95336) | -0.08 | 0.079 | -0.034 | 0.072 | 0.003
PRG4 (UniProt Q92954) |  |  |  | -0.145 | 
PDIA4, A0A499FI48 |  |  |  | 0.045 | 
POGK (UniProt Q9P215) | 0.018 | -0.173 | 0.002 | -0.083 | 0.3
NA (UniProt Q4G0T1) |  | -0.027 | 0.092 | -0.036 | 
PPP2R5C isoform 4 (UniProt Q13362) | 0.075 | 0.082 | -0.067 | 0.074 | -0.012
PPME1 (UniProt Q9Y570) |  | -0.673 (active) | 0.185 |  | -0.063
PPP1R11 (UniProt O60927) |  | -0.31 (active) | 0.034 | 0.028 | -0.029
PPP1R14C (UniProt Q8TAE6) | -0.061 |  |  |  | -0.046
PTK2 isoform 2 (UniProt Q05397) |  | -0.056 | 0.046 |  | 0.007
PRPH isoform 2 (UniProt P41219) | 0 | 0.112 | 0.001 | -0.098 | -0.052
PPP2R3C (UniProt Q969Q6) | -0.019 | -0.362 | 0.086 |  | 0.074
POM121C (UniProt A8CG34) |  | 0.077 | -0.196 |  | 
PELO (UniProt Q9BRX2) | 0.021 | -0.495 (active) | 0.058 | 0.02 | 0.006
PHC1 (UniProt P78364) | 0.042 |  |  | 0.151 | 0.073
PYGO2 (UniProt Q9BRQ0) |  | 0.151 | -0.067 | -0.003 | 0.269 (active)
PCBP2 (UniProt F8W0G4) | 0.083 | -0.058 | 0.025 |  | -0.088
PIP5K1A (UniProt Q99755) |  | -0.014 | -0.033 | 0.047 | 
POLR2F (UniProt U3KPV3) |  |  |  |  | -0.113
